Compound activity: PubChem BioAssay, National Center for Advancing Translational Sciences (NCATS)
Compounds with a hit are over-represented: about 10% of the library has one in this group of screens.
FLuc inh: Photinus pyralis luciferase inhibition; Potency, µM (titrated, usually from 115 µM), hits mostly inhibitors; 2.5% of 76,000 active; purified P. pyralis luciferase, luminescence, biochemical; also: nearly all actives have a fitted effect of over 65% in size
Target sequence (P08659 whole entry, looked up): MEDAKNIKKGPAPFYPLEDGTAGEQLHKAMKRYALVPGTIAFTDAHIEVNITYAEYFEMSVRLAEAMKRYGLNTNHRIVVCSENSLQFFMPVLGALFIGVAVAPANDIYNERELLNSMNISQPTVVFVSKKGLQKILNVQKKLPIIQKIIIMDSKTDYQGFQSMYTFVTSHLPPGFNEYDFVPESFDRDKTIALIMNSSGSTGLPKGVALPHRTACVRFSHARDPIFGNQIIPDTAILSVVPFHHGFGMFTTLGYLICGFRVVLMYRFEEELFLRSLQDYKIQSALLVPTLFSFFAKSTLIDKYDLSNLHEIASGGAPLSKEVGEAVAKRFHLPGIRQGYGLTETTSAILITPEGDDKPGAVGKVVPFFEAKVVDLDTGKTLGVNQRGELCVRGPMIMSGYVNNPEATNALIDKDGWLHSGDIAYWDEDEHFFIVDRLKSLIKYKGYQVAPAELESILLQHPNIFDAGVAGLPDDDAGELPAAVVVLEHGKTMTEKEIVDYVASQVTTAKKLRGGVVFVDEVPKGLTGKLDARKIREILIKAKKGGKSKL
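Purified 10nM P. pyralis luciferase with 10uM D-luciferin and 10uM ATP in 50mM Tris acetate pH 7.5, 10mM Mg acetate, 0.01% Tween-20, 0.05% BSA. qHTS titration; luminescence read by CCD imager.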
hNpr1 antagonist: blocks ANP-stimulated signaling of human Npr1 receptor | P16066 | 1.6% of 76,000 active | AID 1347048 | HEK293 hNpr1 GloSensor cGMP, ANP-stimulated luminescence | Potency, µM (series often up to 46.3 µM), for inactives: at the top dose activity change, negative = inhibition, most hits filed as inhibitors; calls by dose curve; also: nearly all actives have a fitted effect of over 60% in size
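HEK293 cells stably expressing human Npr1 and cGMP GloSensor pGS-40F, loaded 2 h with 2% GloSensor reagent, given compound 30 min at room temperature. Luminescence read before and 20 min after 0.1 nM hNppA.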
NIH3T3 tox: kills NIH 3T3 cells; Potency, µM (highest dose often 96.7 µM), without a hit: top-dose activity change, negative = cytotoxicity, most hits filed as inhibitors; NIH 3T3 viability, CellTiter-Glo ATP luminescence, 48-72 h; 4.3% of 94,000 active; also: nearly all actives have a fitted effect of over 55% in size
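Viability of NIH 3T3 cells after 48 or 72 hr compound treatment at 37 °C was assessed by CellTiter-Glo, with luminescence imaged following a 10 min room-temperature step.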
GPT2 inh: GPT2 alanine aminotransferase inhibition; Q8TD30; Recombinant GPT2, coupled pyruvate oxidase/HRP Amplex Red fluorescence; Potency, µM (series often up to 57.7 µM), inactives show top-dose activity change, negative = inhibition, actives largely listed as inhibitors; 0.25% of 100,000 active; AID 1671188; also: nearly all actives have a fitted effect of over 60% in size
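Inhibition is scored from Amplex Red fluorescence generated when pyruvate oxidase and HRP act on pyruvate released by GPT2. Reactions contain 10ng/uL enzyme, 250uM a-KG and 2mM L-alanine and run 30 min at room temperature.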
HEK cytotox: kills HEK 293 cells. HEK 293 viability, ATP luminescence (CellTiter-Glo), 48-72 h. 6.6% of 94,000 active. Potency, µM (titrated, usually from 115 µM), inactives show at the top dose activity change, negative = cytotoxicity, usual class: inhibitors. AID 1345083; also: nearly all actives have a fitted effect of over 60% in size
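Viability of HEK 293 cells, plated at 250 cells/well, was judged by cellular ATP after compound treatment for 48 or 72 hr. Luminescence was imaged 10 min after CellTiter-Glo addition at room temperature.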
Starred values were filed as active, the others as inactive; i = inactive; ? = inconclusive; · = not tested or not shown; [ ] = dose if it differs, or a comment. Unless noted, calls follow the shape of the dose curve; as a rule, active = well fitted curve in the direction sought with a large enough effect; inconclusive = small, poorly fitted or top-dose-only effect, or another doubt; inactive = no such curve, though single readings can be large; an effect the other way counts as inactive or inconclusive. % is scaled to controls: 0 for no effect and ±100 for the full control effect; potency is read from the fitted curve at half-maximal effect.

SMILES | FLuc inh | hNpr1 antagonist | NIH3T3 tox | GPT2 inh | HEK cytotox
O=C1N(CCCCOc2ccccc2)c2ccccc2NC12CCNCC2 | i | -16.9% | ? | ? | 20µM*
CN1CCN(c2nc(C(=O)NC(C)(C)C)cs2)CC1 | i | 5.5% | -12.4% | -7.6% | 3.6%
N#Cc1ccc(CN2CCCCCCNC(=O)[C@@H]3CCC[C@@H]32)cc1 | i | -12.3% | -25.6% | i | ?
NC(=O)[C@@H]1CN(Cc2ccccn2)C[C@H]1COc1ccccc1 | i | 3.8% | ? | ? | -16.4%
CCCc1cc(C(=O)N[C@H]2COC[C@H]2Cc2cc(C)no2)cs1 | i | -1.1% | ? | -1.2%[11.5 µM] | -0.2%
O=C(NCc1ccnc2[nH]ccc12)c1ccc2ccccc2n1 | ? | ? | ? | 3.4%[88.5 µM] | 89.1µM*
COc1ccccc1N1CCCc2ncc(C(=O)N3CCC[C@@H]3c3ccc(F)cc3)cc21 | i | -16.2%[70.6 µM] | 89.1µM* | -11.7%[88.5 µM] | ?
Cn1cnc2ccc(-c3ccncc3)nc2c1=O | i | 3.2%[70.6 µM] | 79.4µM* | 2.3%[88.5 µM] | ?
Cc1ccccc1C(=O)N1CCC(CCC(=O)N2CCN(c3ccccn3)CC2)CC1 | 31.6µM* | 1.2% | -14.8% | 0.1% | ?
C[C@H]1CN(C(=O)C2CCCC2)C[C@@H]1c1nc(-c2ccccc2)no1 | ? | -26.5% | 31.6µM* | -10.8% | ?
CCN(C)C(=O)CCc1c(C)nn(-c2ccccc2)c1Oc1ccccc1F | i | -17.2% | ? | 3.8% | 39.8µM*
O=C1CC(c2noc(Cc3ccc(Cl)cc3)n2)CN1C1CCCCC1 (centres undefined) | i | -17.1% | ? | ? | 70.8µM*
Cc1noc(C)c1[S+](=O)([O-])N1CCCC2(CC(c3cccnc3)=NO2)C1 (centres undefined) | · | · | -10.4% | 2.5% | i
O=C(Cc1ccccc1Cl)N1CCC(Cc2nc(-c3ccccc3)no2)CC1 | i | ? | ? | ? | ?
Cc1nn(-c2ccccc2)c(C)c1[C@@H]1C=C[C@@H](NC(=O)c2ccc(N(C)C)cc2)C1 | ? | ? | ? | 3.7%[88.5 µM] | 70.8µM*
COc1ncccc1-c1cc(C2=CCOCC2)c2cncn2c1 | i | 4.9%[70.6 µM] | ? | i | -16.9%[172 µM]
CN(C)CCNC(=O)c1nc2nc(-c3ccccc3)c(-c3ccccc3O)cc2n1C | i | ? | 79.4µM* | 2.9%[88.5 µM] | ?
CCOC(=O)C1CCN(C(=O)C2CCCN(Cc3cccc(-c4ccsc4)c3)C2)CC1 (centres undefined) | · | · | ? | · | 35.5µM*
COC(=O)C1CCN([C@H]2[C@@H]3OC[C@@H](O3)[C@@H](NC(=O)Nc3cccc(C#N)c3)[C@@H]2O)CC1 | i | 8.5%[70.6 µM] | 4.4%[174 µM] | -6.0%[88.5 µM] | 4.3%[172 µM]
CC(C)(C)NC(=O)C[C@@H]1CCNC[C@@H]1Cc1cc(CC2CCCCC2)on1 | i | 6.6%[70.6 µM] | 35.5µM* | -10.2%[88.5 µM] | 44.7µM*
NCC(=O)NC1CC2(CCN(C(=O)Cc3ccc(O)cc3)CC2)c2ccccc21 (centres undefined) | · | · | i | 0.9% | i
O=C(NC[C@H]1Cn2ccnc2CO1)c1ccc(Cl)cc1 | i | -0.7%[70.6 µM] | -15.4%[174 µM] | -1.4%[88.5 µM] | -15.3%[230 µM]
O=C(NCc1cccnc1)C1CCCCN1Cc1ccc(-c2ccsc2)cc1 (centres undefined) | · | · | ? | i | ?
Cc1noc(-c2ccc(OC(F)(F)F)cc2)c1C(=O)NCCCc1ccccc1 | i | 1.6% | ? | i | 70.8µM*
CC(=O)N1CCN(c2cc(-c3noc([C@@H]4CCCN4Cc4ccc(N(C)C)cc4)n3)ccn2)CC1 | i | -0.7% | -29.5% | -1.6% | 17.8µM*
Cc1oc(-c2cccc(Oc3ccccc3)c2)nc1CN1CCC(C#N)CC1 | i | 0.1% | ? | i | ?
Cc1cc(F)ccc1OC1CN(Cc2ccccc2)C1 | i | 0.0%[70.6 µM] | 89.1µM* | ? | ?
